58 molecules from the antibiotic and cytotoxicity screens of Wong et al. (2023) can be followed below.

Out of some 39,000 compounds screened, about 3,300 (8.5%) were called active. This excerpt belongs to a sample that is enriched for actives.

For this assay, the system named is HepG2. The assay can be described thus: cytotoxicity call (relative viability < 0.9). Particulars: 10 µM.
For `N=C(N)Nc1nc2ccccc2[nH]1`, the cytotoxicity call is “inactive”. Under `C[C@@H]1CN([C@H](C)CO)C(=O)Cc2cc(NC(=O)CCC(F)(F)F)ccc2O[C@H]1CN(C)Cc1ccc(Cl)c(Cl)c1` stands “inactive”; under `COc1ccc(CN(C)C[C@H]2Oc3ccc(NC(=O)Nc4cccc5ccccc45)cc3C(=O)N([C@H](C)CO)C[C@H]2C)cc1`, “inactive”; under `C[C@@H]1CN([C@@H](C)CO)C(=O)c2cc(NC(=O)Nc3ccc4c(c3)OCO4)ccc2O[C@H]1CN(C)Cc1ccc(Cl)c(Cl)c1`, “active”.

`C[C@H]1CCCCO[C@@H](CN(C)Cc2ccc(C(F)(F)F)cc2)[C@@H](C)CN([C@@H](C)CO)C(=O)c2cc(NC(=O)CCC(F)(F)F)ccc2O1`: the cytotoxicity call is “active”. For `COc1ccc(NC(=O)Nc2ccc3c(c2)CC(=O)N([C@@H](C)CO)C[C@@H](C)[C@@H](CN(C)Cc2ccc(Oc4ccccc4)cc2)O3)cc1` the value was “active”; for `C[C@@H]1CN([C@@H](C)CO)C(=O)c2cccc(NC(=O)C3CCOCC3)c2O[C@H]1CN(C)S(=O)(=O)c1cn(C)cn1`, “inactive”.

Take `C[C@@H]1CN([C@@H](C)CO)C(=O)c2cccc(NC(=O)C3CC3)c2O[C@@H]1CN(C)Cc1ccc(Oc2ccccc2)cc1`: the cytotoxicity call is “inactive”. For `C[C@@H]1CN([C@@H](C)CO)C(=O)c2cccc(NC(=O)Nc3ccc(C(F)(F)F)cc3)c2O[C@H]1CN(C)S(=O)(=O)c1ccc(Cl)cc1` the value was “inactive”; for `COCC#Cc1ccc2c(c1)O[C@H](CN(C)S(=O)(=O)c1cccc(F)c1)[C@@H](C)CN([C@H](C)CO)S2(=O)=O`, “inactive”. Under `C[C@@H]1CN([C@H](C)CO)C(=O)CCCn2cc(nn2)CO[C@H]1CN(C)S(=O)(=O)c1ccc2ccccc2c1` stands “inactive”; under `COc1ccc([Si](C)(C)[C@@H]2[C@@H](CCOC(=O)NCCCCCC(=O)NO)O[C@]3(C(=O)N(Cc4ccccc4)c4ccc(I)cc43)[C@H]2C)cc1`, “inactive”; under `C[C@@H]1CN([C@H](C)CO)C(=O)c2cc(NC(=O)NC3CCCCC3)ccc2O[C@@H]1CN(C)Cc1ccc(-c2ccccc2)cc1`, “active”. Under `COc1ccc(NC(=O)Nc2ccc3c(c2)C(=O)N([C@@H](C)CO)C[C@@H](C)[C@@H](CN(C)Cc2ccncc2)OCCCC[C@@H](C)O3)cc1` stands “inactive”; under `COc1ccccc1NC(=O)N(C)C[C@H]1OCc2ccccc2-c2c(n(C)c3ccccc23)C(=O)N([C@H](C)CO)C[C@@H]1C`, “inactive”. For `C[C@H](CO)N1C[C@H](C)[C@@H](CN(C)Cc2ccc(C(=O)O)cc2)Oc2ncc(C#CCN(C)C)cc2C1=O`, the cytotoxicity call was “inactive”. For `COCCOC(=O)N1C(=O)[C@@]2(c3cc(C#CC4=CCCCC4)ccc31)[C@H](C(=O)NC[C@H](O)c1ccccc1)[C@H]1C(=O)O[C@H](c3ccccc3)[C@H](c3ccccc3)N1[C@@H]2c1ccc(O)cc1` the value was “inactive”; for `C[C@@H]1CCCCO[C@H](CN(C)Cc2ccccc2)[C@@H](C)CN([C@H](C)CO)C(=O)c2cc(NS(=O)(=O)c3ccc(F)cc3)ccc2O1`, “inactive”; for `Cc1noc(C)c1NC(=O)N(C)C[C@H]1OCCCC[C@H](C)Oc2ccc(NC(=O)C3CCCCC3)cc2C(=O)N([C@@H](C)CO)C[C@@H]1C`, “inactive”.

As to `COc1ccc(S(=O)(=O)Nc2ccc3c(c2)C(=O)N([C@@H](C)CO)C[C@@H](C)[C@H](CN(C)Cc2ccc(C(F)(F)F)cc2)OCCCC[C@@H](C)O3)cc1`, the cytotoxicity call was “active”. For `C[C@H]1CCCCO[C@H](CN(C)S(=O)(=O)c2ccc(Cl)cc2)[C@@H](C)CN([C@@H](C)CO)C(=O)c2cc(NS(=O)(=O)c3ccc(F)cc3)ccc2O1` the value was “active”; for `C[C@@H]1CN([C@@H](C)CO)C(=O)c2cccc(NC(=O)c3ccncc3)c2O[C@@H]1CN(C)Cc1ccncc1`, “inactive”; for `COc1ccc2c3c(n(c2c1)C)[C@H](CO)N(C[C@]13CCN(CC1)C(=O)Nc1ccc(cc1F)F)C(=O)Nc1ccc(cc1)F`, “inactive”.

`COc1ccc2c3c([nH]c2c1)[C@H](CO)N(C[C@]13CCN(CC1)Cc1ccc(cc1)F)C(=O)Nc1ccc(cc1)F`: the cytotoxicity call was “active”. For `C[C@@H]1CCCCO[C@H](CN(C)CC2CC2)[C@H](C)CN([C@H](C)CO)C(=O)c2cc(NC(=O)Nc3ccc(C(F)(F)F)cc3)ccc2O1` the value was “active”. Under `CC1=CC(C)(C)N(C(=O)Nc2ccc(C)cc2)c2ccccc21` stands “inactive”; under `C[C@H](CO)N1C[C@H](C)[C@H](CN(C)C(=O)Nc2ccc(F)cc2)OCCCC[C@H](C)Oc2ccc(NC(=O)c3ccccc3)cc2C1=O`, “inactive”; under `Cc1[nH]c(=O)[nH]c(=O)c1S(=O)(=O)N1CCC(C(=O)NCCC(C)C)CC1`, “inactive”. Regarding `Cc1noc(C)c1NC(=O)Nc1ccc2c(c1)C(=O)N([C@H](C)CO)C[C@@H](C)[C@H](CN(C)Cc1ccncc1)OCCCC[C@H](C)O2`, the cytotoxicity call is “inactive”. For `CS(=O)(=O)NCc1cnc2n1CCN(C[C@H]1CCOC1)CC2` the value was “inactive”.

As to `COCCOC(=O)N1C(=O)[C@@]2(c3ccccc31)[C@H](C(=O)N1CCCCCCC1)[C@H]1C(=O)O[C@H](c3ccccc3)[C@H](c3ccccc3)N1[C@@H]2c1ccc(OCCO)cc1`, the cytotoxicity call was “inactive”. Under `COc1ccc(S(=O)(=O)Nc2ccc3c(c2)C(=O)N([C@@H](C)CO)C[C@@H](C)[C@H](CN(C)C(=O)c2ccccc2)OCCCC[C@@H](C)O3)cc1` stands “inactive”; under `[N-]=[N+]=Nc1ccccc1C[C@@]1(C(=O)N2CCCCC2)N=C(c2ccc(OCCCO)cc2)O[C@@H]1c1ccccc1`, “inactive”; under `C[C@@H]1CCCCO[C@@H](CN(C)Cc2ccc(Cl)c(Cl)c2)[C@@H](C)CN([C@@H](C)CO)C(=O)c2cc(NC(=O)Nc3ccc(C(F)(F)F)cc3)ccc2O1`, “inactive”. Under `C[C@@H]1CN([C@@H](C)CO)C(=O)c2cc(NC(=O)Nc3ccc(C(F)(F)F)cc3)ccc2O[C@@H](C)CCCCO[C@H]1CN(C)CC1CCCCC1` stands “inactive”.

As to `Cc1ccc(S(=O)(=O)Nc2ccc3c(c2)CC(=O)N([C@@H](C)CO)C[C@@H](C)[C@@H](CN(C)S(=O)(=O)c2cn(C)cn2)O3)cc1`, the cytotoxicity call is “inactive”. In the case of `C[C@H]1CN([C@@H](C)CO)C(=O)c2c(c3ccccc3n2C)-c2ccccc2CO[C@H]1CN(C)S(=O)(=O)c1ccc(Cl)cc1`, the cytotoxicity call was “active”. Under `C[C@@H]1CN([C@@H](C)CO)C(=O)c2cccc(NC(=O)Nc3ccccc3)c2O[C@H]1CN(C)Cc1ccc(Oc2ccccc2)cc1` stands “inactive”; under `Cc1cc(C(=O)Nc2cccc3c2O[C@H](CN(C)C(=O)NC2CCCCC2)[C@@H](C)CN([C@@H](C)CO)C3=O)n(C)n1`, “inactive”. For `C[C@H](CO)N1C[C@H](C)[C@@H](CN(C)C(=O)CCN2CCCCC2)Oc2ncc(C#Cc3ccccc3)cc2C1=O` the value was “inactive”; for `C[C@@H]1CN([C@H](C)CO)S(=O)(=O)c2ccc(-c3cncnc3)cc2O[C@@H]1CN(C)C(=O)Cc1cccnc1`, “inactive”. Under `C[C@H](CO)N1C[C@H](C)[C@@H](CN(C)Cc2ccc3c(c2)OCO3)OCCCC[C@H](C)Oc2ccc(NC(=O)Nc3ccc4c(c3)OCO4)cc2C1=O` stands “inactive”.

As to `C[C@H](CO)N1C[C@H](C)[C@H](CN(C)S(=O)(=O)c2ccc(Cl)cc2)Oc2ccc(NC(=O)Nc3ccc(C(F)(F)F)cc3)cc2C1=O`, the cytotoxicity call is “active”. Under `C[C@H]1CCCCO[C@H](CN(C)C(=O)c2ccccc2)[C@@H](C)CN([C@@H](C)CO)C(=O)c2cc(NC(=O)CCC(F)(F)F)ccc2O1` stands “inactive”. Under `CCS(=O)(=O)Nc1ccc2c(c1)/C(=C(/Nc1ccc(CN3CCCCC3)cc1)c1ccccc1)C(=O)N2` stands “active”. Under `C[C@@H]1CCCCO[C@@H](CN(C)C(=O)Nc2cccc3ccccc23)[C@H](C)CN([C@H](C)CO)C(=O)c2cc(NS(=O)(=O)c3ccc(Cl)cc3)ccc2O1` stands “active”; under `Cc1ccc(S(=O)(=O)Nc2ccc3c(c2)C(=O)N([C@@H](C)CO)C[C@H](C)[C@@H](CN(C)C(=O)C2CCCCC2)OCCCC[C@H](C)O3)cc1`, “inactive”.

With `C[C@H]1CN([C@@H](C)CO)C(=O)c2cc(NC(=O)CCN3CCOCC3)ccc2O[C@H]1CN(C)Cc1ccc(C(=O)O)cc1`, the cytotoxicity call is “inactive”. On to `C[C@H]1CN([C@@H](C)CO)C(=O)Cc2cc(NC(=O)Nc3cccc4ccccc34)ccc2O[C@H]1CN(C)Cc1ccc(Oc2ccccc2)cc1`, for which the cytotoxicity call was “active”.

As for `Cc1cc(=O)n2nc(S(C)(=O)=O)nc2[nH]1`, the cytotoxicity call was “inactive”. Under `O=C(Nc1ccc(C(F)(F)F)cc1)Nc1ccc2c(c1)[C@H]1C[C@H](CC(=O)N3CCc4ccccc4C3)O[C@@H](CO)[C@H]1O2` stands “inactive”; under `C[C@H]1CN([C@@H](C)CO)C(=O)c2cc(NC(=O)Cn3cnnn3)ccc2O[C@H]1CN(C)C(=O)Nc1ccccc1`, “active”; under `COc1ccc(S(=O)(=O)Nc2ccc3c(c2)C(=O)N([C@H](C)CO)C[C@H](C)[C@@H](CN(C)Cc2ccc(-c4ccccc4)cc2)O3)cc1`, “inactive”. For `O=C(CCCCCCC(=O)Nc1ccc([C@H]2C[C@H](c3ccccc3)O[C@H](c3ccccc3)O2)cc1)NO` the value was “inactive”; for `C[C@H]1CN([C@@H](C)CO)C(=O)Cc2cc(NC(=O)CCCCCC(=O)Nc3ccccc3N)ccc2O[C@H]1CN(C)Cc1ccc(Cl)c(Cl)c1`, “inactive”; for `Cc1noc(C)c1S(=O)(=O)Nc1ccc2c(c1)C(=O)N([C@@H](C)CO)C[C@H](C)[C@H](CN(C)C(=O)Nc1ccc(F)cc1)OCCCC[C@H](C)O2`, “inactive”. For `CCCOc1ccc(C(=O)OCCN(CC)CC)cc1N.Cl` the value was “inactive”; for `COc1ccc(S(=O)(=O)N(C)C[C@H]2OCCCC[C@H](C)Oc3ccc(NC(=O)Nc4ccccc4)cc3C(=O)N([C@@H](C)CO)C[C@@H]2C)cc1`, “inactive”.
